Here are results for nine molecules from PubChem BioAssay (EPA / NIEHS).

Records with an inconclusive call do not appear. Active and inactive are the calls of the source. Rule for the calls, unless noted: active = hit-call score of the fitted dose curve at least 0.9, where 1 is the maximum; inconclusive = response in the unintended direction; inactive = score below 0.9.

For assay [1], the target named is Glucocorticoid receptor (Homo sapiens) (UniProt P04150). Nature of the assay: ATG_GR_TRANS: Attagene TRANS-FACTORIAL HepG2 Assay for human Glucocorticoid Receptor (GR) (AID 2282978).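 Note: activators score as hits since higher reporter transcript over DMSO is fitted.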 As to conditions: HepG2 Attagene TRANS GR reporter, mRNA transcription. An outline of the steps: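 Multiplexed TRANS reporter system, HepG2; 24 h exposure; RNA → oligo(dT) RT → reporter-specific PCR → 6-FAM primer extension → HpaI cut → CE fluorescence. Gain-of-signal vs DMSO.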
Sequence of Glucocorticoid receptor (Homo sapiens) (P04150 whole entry, looked up): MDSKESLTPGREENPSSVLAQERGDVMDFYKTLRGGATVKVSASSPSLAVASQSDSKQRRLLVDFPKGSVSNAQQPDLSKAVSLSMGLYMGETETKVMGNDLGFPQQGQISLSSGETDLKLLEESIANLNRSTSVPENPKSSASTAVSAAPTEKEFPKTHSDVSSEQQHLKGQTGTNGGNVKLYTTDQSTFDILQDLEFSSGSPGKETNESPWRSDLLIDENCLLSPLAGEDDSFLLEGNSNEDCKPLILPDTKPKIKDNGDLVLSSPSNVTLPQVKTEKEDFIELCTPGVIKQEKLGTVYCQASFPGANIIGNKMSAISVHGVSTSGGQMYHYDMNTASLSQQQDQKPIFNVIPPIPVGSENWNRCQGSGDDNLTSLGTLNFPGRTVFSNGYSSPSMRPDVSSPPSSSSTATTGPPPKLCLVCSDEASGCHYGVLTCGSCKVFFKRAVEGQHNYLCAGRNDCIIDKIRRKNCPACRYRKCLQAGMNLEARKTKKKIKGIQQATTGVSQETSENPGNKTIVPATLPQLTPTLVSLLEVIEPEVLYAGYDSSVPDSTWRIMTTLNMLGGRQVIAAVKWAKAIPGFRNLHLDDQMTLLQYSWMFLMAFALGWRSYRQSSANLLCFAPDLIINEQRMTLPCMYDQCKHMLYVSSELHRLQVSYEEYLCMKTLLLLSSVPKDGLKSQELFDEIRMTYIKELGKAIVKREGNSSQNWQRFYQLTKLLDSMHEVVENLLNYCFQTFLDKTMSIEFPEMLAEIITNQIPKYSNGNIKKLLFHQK

Assay [2] concerns the target Oxysterols receptor LXR-alpha (Homo sapiens) (UniProt Q13133). Nature of the assay: ATG_LXRa_TRANS: Attagene TRANS-FACTORIAL HepG2 Assay for human Liver X Receptor alpha (LXRa) (AID 2282980). The note with it: HepG2 Attagene TRANS reporter, LXRa transactivation. An outline of the steps:
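Transient HepG2 transfectants, 24 h dosing, RT-PCR/CE mRNA reporter quantitation; gain-of-signal vs DMSO.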

For assay [3], the target named is Nuclear receptor subfamily 4 group A member 2 (Homo sapiens) (UniProt P43354). Nature of the assay: ATG_NURR1_TRANS: Attagene TRANS-FACTORIAL HepG2 Assay for human Nuclear Receptor Related Protein 1 (NURR1) (AID 2282985). The note with it: HepG2 Attagene TRANS reporter, mRNA readout. The gist of the method: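 HepG2 cells transiently transfected with NURR1-Gal4 chimera and GAL4-UAS reporter units; after 24 hr compound exposure, reporter mRNA quantified by RT-PCR and capillary electrophoresis; gain of signal fitted against DMSO.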
Sequence of Nuclear receptor subfamily 4 group A member 2 (Homo sapiens) (P43354 whole entry, looked up, the tested form may be a part): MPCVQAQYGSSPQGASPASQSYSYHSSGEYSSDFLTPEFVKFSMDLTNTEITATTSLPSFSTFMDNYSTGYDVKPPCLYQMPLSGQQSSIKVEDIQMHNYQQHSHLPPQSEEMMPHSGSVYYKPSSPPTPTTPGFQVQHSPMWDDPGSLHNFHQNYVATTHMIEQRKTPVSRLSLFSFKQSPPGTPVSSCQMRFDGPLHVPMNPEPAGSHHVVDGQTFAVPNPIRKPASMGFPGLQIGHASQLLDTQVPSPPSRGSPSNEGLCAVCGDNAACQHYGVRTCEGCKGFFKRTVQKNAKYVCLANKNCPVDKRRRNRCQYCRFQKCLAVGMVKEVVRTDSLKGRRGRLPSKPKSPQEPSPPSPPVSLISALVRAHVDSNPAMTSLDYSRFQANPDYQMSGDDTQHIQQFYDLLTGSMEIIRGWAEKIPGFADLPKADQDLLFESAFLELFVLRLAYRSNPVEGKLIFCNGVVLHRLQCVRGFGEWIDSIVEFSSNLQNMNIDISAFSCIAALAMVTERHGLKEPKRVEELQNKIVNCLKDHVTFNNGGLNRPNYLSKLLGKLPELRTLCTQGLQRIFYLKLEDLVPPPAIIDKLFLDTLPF

For assay [4], the target named is human Peroxisome Proliferator-activated Receptor delta (PPARd), PPARD (gene 5467) (UniProt Q03181). In words: ATG_PPARd_TRANS: Attagene TRANS-FACTORIAL HepG2 Assay for human Peroxisome Proliferator-activated Receptor delta (PPARd) (AID 2283002). The gist of the method: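 HepG2 cells transiently transfected with GAL4-UAS multiplexed reporter units driven by exogenous chimeric NR-GAL4 proteins; 24 h compound exposure. Reporter mRNA measured by RT-PCR, 6-FAM primer extension, HpaI digestion and capillary electrophoresis; gain of signal fitted relative to DMSO.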

Assay [5] has as its target human Vitamin D Receptor (VDR), VDR (gene 7421) (UniProt P11473). In words: ATG_VDR_TRANS: Attagene TRANS-FACTORIAL HepG2 Assay for human Vitamin D Receptor (VDR) (AID 2283022). The gist of the method:
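Fluorescence of labelled reporter cDNA fragments, resolved by capillary electrophoresis, gives mRNA induction after 24 h treatment of HepG2 cells carrying transfected Gal4-fusion reporter units. Activity is fitted in the positive direction with DMSO as baseline.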

Assay [6] in a line: TOX21_p53_BLA_p3_viability: Viability Assessment in the Tox21 HCT-116 p53 Agonism Beta-lactamase Assay, Phase 3 (AID 2283593).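 Note: cells exposed to compound for 16 h before reading.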 An outline of the steps:
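HCT116 cells, 4000/well, dosed 5 h after plating by pin transfer (217-fold dilution from DMSO stock) and incubated 16 h at 37C, 5% CO2. Viability read as ATP luminescence with CellTiter-Glo after 30 min at room temperature.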

The nature of assay [7]: TOX21_p53_BLA_p4_viability: Viability Assessment in the Tox21 HCT-116 p53 Agonism Beta-lactamase Assay, Phase 4 (AID 2283597).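 Note: hits lower the luminescence signal meaning cytotoxicity.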 An outline of the steps:
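Compound exposure of HCT116 cells lasts 16 h at 37C, 5% CO2, with DMSO stocks diluted 217-fold. Cellular ATP is then quantified by CellTiter-Glo luminescence after 30 min at room temperature.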

A short description of assay [8]: ACEA_ER_AUC_viability: ACEA Biosciences xCELLigence Real-Time Cell Analysis on Estrogen Receptor Agonism for Viability (AID 2283782).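 Note: continuous compound exposure with impedance area under curve over 80 h; hit means loss of impedance signal meaning reduced cell growth or viability.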 The gist of the method:
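T47D cells preconditioned in phenol red-free RPMI with charcoal-stripped FBS, then dosed with 8-point 1:4 series from 100 uM (up to 0.5% DMSO). Impedance monitored up to ~80 h; area-under-curve loss versus DMSO taken as viability.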

The target of assay [9] is Bile acid receptor (Homo sapiens) (UniProt Q96RI1). Nature of the assay: ATG_IR1_CIS: Attagene CIS-FACTORIAL HepG2 Assay for human Nuclear Receptor Subfamily 1 Group H Member 4 (NR1H4), IR1 submotif (AID 2282946; active = hit-call score of the fitted dose curve at least 0.9, where 1 is the maximum; inactive = score below 0.9). The note with it: IR1 reporter transcription, actives raise or lower the signal. An outline of the steps: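 HepG2 cells transiently transfected with multiple cis-promoter-driven reporter units to measure endogenous transcription factor activity; 24 h exposure. Reporter mRNA read by RT-PCR, FAM labelling, HpaI digestion and capillary electrophoresis. Bidirectional fit versus DMSO.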
Sequence of Bile acid receptor (Homo sapiens) (Q96RI1 whole entry, looked up, the tested form may be a part): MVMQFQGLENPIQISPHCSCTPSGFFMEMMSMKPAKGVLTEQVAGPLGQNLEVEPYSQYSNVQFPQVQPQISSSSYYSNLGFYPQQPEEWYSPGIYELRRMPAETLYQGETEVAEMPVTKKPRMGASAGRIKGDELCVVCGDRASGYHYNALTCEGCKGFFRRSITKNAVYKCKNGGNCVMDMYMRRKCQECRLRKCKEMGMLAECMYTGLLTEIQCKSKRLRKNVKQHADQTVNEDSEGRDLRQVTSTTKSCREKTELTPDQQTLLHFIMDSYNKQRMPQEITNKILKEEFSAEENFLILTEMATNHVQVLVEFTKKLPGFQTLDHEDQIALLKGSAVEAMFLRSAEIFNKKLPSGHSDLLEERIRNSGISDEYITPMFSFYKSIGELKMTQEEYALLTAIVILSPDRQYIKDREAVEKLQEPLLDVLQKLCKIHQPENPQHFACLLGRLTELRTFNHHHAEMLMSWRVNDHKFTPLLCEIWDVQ

The target of assay [10] is Hypoxia-inducible factor 1-alpha (Homo sapiens) (UniProt Q16665). In words: ATG_HIF1a_CIS: Attagene CIS-FACTORIAL HepG2 Assay for human Hypoxia Inducible Factor 1 (HIF1A) (AID 2282951; active = hit-call score of the fitted dose curve at least 0.9, where 1 is the maximum; inactive = score below 0.9). The note with it: HepG2 Attagene cis-factorial HIF1a reporter transcription; actives raise or lower the signal. The gist of the method: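 HepG2, transient cis-reporter library, 24 h dosing. RNA → RT (oligo dT) → PCR → 6-FAM primer extension → HpaI → CE. Bidirectional curve fit vs DMSO.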
Sequence of Hypoxia-inducible factor 1-alpha (Homo sapiens) (Q16665 whole entry, looked up): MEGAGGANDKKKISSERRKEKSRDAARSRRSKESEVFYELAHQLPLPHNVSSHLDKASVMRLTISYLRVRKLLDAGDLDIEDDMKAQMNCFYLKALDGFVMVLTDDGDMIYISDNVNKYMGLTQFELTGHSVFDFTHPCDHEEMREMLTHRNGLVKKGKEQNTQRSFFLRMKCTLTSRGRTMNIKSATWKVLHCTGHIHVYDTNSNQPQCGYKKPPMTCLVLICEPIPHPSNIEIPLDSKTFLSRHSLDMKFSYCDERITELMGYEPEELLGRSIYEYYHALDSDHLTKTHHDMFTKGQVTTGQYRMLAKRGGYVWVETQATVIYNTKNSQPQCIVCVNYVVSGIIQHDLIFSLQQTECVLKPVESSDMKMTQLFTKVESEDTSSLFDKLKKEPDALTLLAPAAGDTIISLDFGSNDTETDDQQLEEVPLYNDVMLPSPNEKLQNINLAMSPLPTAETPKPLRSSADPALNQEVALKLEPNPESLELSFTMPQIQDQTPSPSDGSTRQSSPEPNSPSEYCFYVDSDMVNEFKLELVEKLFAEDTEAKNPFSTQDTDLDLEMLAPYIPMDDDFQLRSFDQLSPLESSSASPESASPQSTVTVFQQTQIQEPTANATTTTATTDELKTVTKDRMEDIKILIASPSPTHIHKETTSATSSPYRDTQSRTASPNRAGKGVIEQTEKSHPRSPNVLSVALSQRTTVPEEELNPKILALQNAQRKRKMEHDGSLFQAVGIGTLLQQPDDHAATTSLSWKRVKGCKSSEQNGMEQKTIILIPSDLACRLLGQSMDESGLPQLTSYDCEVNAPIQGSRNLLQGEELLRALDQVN

Assay [11] can be described thus: ATG_PPRE_CIS: Attagene CIS-FACTORIAL HepG2 Assay for human Peroxisome Proliferator-activated Response Element (PPRE) (AID 2282958; active = hit-call score of the fitted dose curve at least 0.9, where 1 is the maximum; inactive = score below 0.9). As to conditions: HepG2 PPRE cis-element reporter, Attagene transcription factor profiling; actives raise or lower the signal. An outline of the steps:
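Transcript-level reporter induction in transfected HepG2 cells after 24 h chemical exposure, quantified by fluorescence from RT-PCR products separated by capillary electrophoresis.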

The target of assay [12] is Nuclear receptor subfamily 1 group I member 3 (Homo sapiens) (UniProt Q14994). Nature of the assay: ATG_CAR_TRANS: Attagene TRANS-FACTORIAL HepG2 Assay for human Constitutive Androstane Receptor (CAR) (AID 2282969).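 Note: activators raise reporter mRNA above DMSO so AC50 marks induction.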 As to conditions: HepG2 Attagene TRANS-FACTORIAL CAR reporter. An outline of the steps: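 HepG2 cells transiently transfected with GAL4-UAS reporter units; TRANS format reads activity of exogenous chimeric NR-Gal4 protein. After 24 h dosing, reporter mRNA quantified by RT-PCR, 6-FAM labelling and capillary electrophoresis; gain of signal fitted against DMSO.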
Sequence of Nuclear receptor subfamily 1 group I member 3 (Homo sapiens) (Q14994 whole entry, looked up, the tested form may be a part): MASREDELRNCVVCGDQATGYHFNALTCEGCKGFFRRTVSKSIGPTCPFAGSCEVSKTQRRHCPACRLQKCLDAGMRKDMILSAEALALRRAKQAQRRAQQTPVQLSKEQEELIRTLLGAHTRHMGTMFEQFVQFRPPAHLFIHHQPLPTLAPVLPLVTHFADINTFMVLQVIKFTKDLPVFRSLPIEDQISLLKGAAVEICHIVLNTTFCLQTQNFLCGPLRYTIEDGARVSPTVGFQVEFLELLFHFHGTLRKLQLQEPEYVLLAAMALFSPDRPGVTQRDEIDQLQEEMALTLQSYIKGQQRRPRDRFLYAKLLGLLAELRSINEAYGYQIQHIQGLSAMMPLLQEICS

Assay [13] can be described thus: ATG_M_19_TRANS: Attagene TRANS-FACTORIAL HepG2 Assay for M19 Transcription Factor (Internal Marker) (AID 2282974). As to conditions: HepG2 Attagene TRANS-FACTORIAL M19 internal marker reporter. An outline of the steps: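 After transfection of HepG2 with GAL4-UAS-driven reporter constructs, cells are dosed for 24 h. Total RNA is reverse-transcribed, reporter sequences PCR-amplified and labelled, then HpaI-digested and sized by capillary electrophoresis.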

Assay [14] can be described thus: ATG_GAL4_TRANS: Attagene TRANS-FACTORIAL HepG2 Assay for GAL4 (Internal Marker) (AID 2282976). As to conditions: HepG2 Attagene TRANS GAL4 internal marker reporter. An outline of the steps:
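Fluorescence from capillary electrophoresis of labelled RT-PCR products quantifies reporter mRNA induction after 24 h dosing of HepG2 cells carrying transfected GAL4-UAS reporter transcription units. Vehicle DMSO serves as baseline.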

The target of assay [15] is Bile acid receptor (Homo sapiens) (UniProt Q96RI1). Nature of the assay: ATG_FXR_TRANS: Attagene TRANS-FACTORIAL HepG2 Assay for Farnesoid X Receptor (FXR) (AID 2282979).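 Note: hits raise reporter mRNA above DMSO so AC50 marks FXR activation.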 The note with it: HepG2 Attagene TRANS FXR-GAL4 reporter transcription. An outline of the steps:
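Chimeric FXR-GAL4 activity in transiently transfected human HepG2 liver cells is scored as induction of reporter mRNA after 24 h of dosing. Detection uses RT-PCR with fluorescent labelling and capillary electrophoresis, with DMSO serving as baseline.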

Assay [16] has as its target Peroxisome proliferator-activated receptor gamma (Homo sapiens) (UniProt P37231). In words: ATG_PPARg_TRANS: Attagene TRANS-FACTORIAL HepG2 Assay for human Peroxisome Proliferator-activated Receptor-gamma (PPARg) (AID 2283007). An outline of the steps: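 Human hepatoma HepG2, transient MRTU transfection, 24 h treatment. mRNA reporter signal by RT-PCR plus capillary electrophoresis, fluorescence detection; fitted for increase over DMSO negative control.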

Assay [17] deals with human RAR-related Orphan Receptor beta (RORb), RORB (gene 6096) (UniProt Q92753). In words: ATG_RORb_TRANS: Attagene TRANS-FACTORIAL HepG2 Assay for human RAR-related Orphan Receptor beta (RORb) (AID 2283010). The gist of the method:
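HepG2 cells transiently transfected with GAL4-UAS reporter units expressing chimeric NR-Gal4 protein; reporter mRNA measured 24 h after dosing by RT-PCR, 6-FAM labelling and capillary electrophoresis. Gain-of-signal fitted relative to DMSO baseline.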

For assay [18], the target named is human RAR-related Orphan Receptor gamma (RORg), RORC (gene 6097) (UniProt P51449). Nature of the assay: ATG_RORg_TRANS: Attagene TRANS-FACTORIAL HepG2 Assay for human RAR-related Orphan Receptor gamma (RORg) (AID 2283011). The gist of the method:
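Activity is scored as increase in GAL4-UAS reporter mRNA over DMSO, detected by fluorescent RT-PCR and capillary electrophoresis in HepG2 cells transiently expressing a RORg-Gal4 chimera, 24 h after dosing.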

For assay [19], the target named is human Peroxisome Proliferator-activated Receptor alpha (PPARa), PPARA (gene 5465) (UniProt Q07869). In words: ATG_PPARa_TRANS: Attagene TRANS-FACTORIAL HepG2 Assay for human Peroxisome Proliferator-activated Receptor alpha (PPARa) (AID 2283001). The gist of the method: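 HepG2 cells transiently transfected with multiplexed GAL4-UAS reporters driven by exogenous chimeric NR-Gal4 proteins; reporter mRNA measured after 24 h dosing. Read-out by RT-PCR, 6-FAM labelling, HpaI digestion and capillary electrophoresis; gain of signal versus DMSO.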

Assay [20] has as its target human Thyroid Receptor alpha (THRa1), THRA (gene 7067) (UniProt P10827). In words: ATG_THRa1_TRANS: Attagene TRANS-FACTORIAL HepG2 Assay for human Thyroid Receptor alpha (THRa1) (AID 2283014). An outline of the steps: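 First, HepG2 cells receive multiple GAL4-UAS reporter units and the chimeric receptor. They are then dosed for 24 h, after which RNA is reverse-transcribed, amplified, labelled, HpaI-cut and sized by capillary electrophoresis; gain relative to DMSO is scored.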

Sequence of human RAR-related Orphan Receptor beta (RORb), RORB (gene 6096) (Q92753 whole entry, looked up, the tested form may be a part): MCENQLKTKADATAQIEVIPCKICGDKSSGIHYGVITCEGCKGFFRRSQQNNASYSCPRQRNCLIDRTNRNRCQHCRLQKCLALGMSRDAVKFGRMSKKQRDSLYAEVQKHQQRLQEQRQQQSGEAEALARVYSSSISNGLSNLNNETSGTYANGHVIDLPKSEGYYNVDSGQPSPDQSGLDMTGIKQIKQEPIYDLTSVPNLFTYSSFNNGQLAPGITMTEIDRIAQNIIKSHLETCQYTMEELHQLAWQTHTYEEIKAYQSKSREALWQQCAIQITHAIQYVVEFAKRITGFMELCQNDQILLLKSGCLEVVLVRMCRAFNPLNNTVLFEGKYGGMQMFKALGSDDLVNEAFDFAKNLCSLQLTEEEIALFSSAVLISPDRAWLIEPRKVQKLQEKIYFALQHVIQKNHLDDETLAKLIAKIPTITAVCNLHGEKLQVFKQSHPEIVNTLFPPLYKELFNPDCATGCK
Sequence of human RAR-related Orphan Receptor gamma (RORg), RORC (gene 6097) (P51449 whole entry, looked up, the tested form may be a part): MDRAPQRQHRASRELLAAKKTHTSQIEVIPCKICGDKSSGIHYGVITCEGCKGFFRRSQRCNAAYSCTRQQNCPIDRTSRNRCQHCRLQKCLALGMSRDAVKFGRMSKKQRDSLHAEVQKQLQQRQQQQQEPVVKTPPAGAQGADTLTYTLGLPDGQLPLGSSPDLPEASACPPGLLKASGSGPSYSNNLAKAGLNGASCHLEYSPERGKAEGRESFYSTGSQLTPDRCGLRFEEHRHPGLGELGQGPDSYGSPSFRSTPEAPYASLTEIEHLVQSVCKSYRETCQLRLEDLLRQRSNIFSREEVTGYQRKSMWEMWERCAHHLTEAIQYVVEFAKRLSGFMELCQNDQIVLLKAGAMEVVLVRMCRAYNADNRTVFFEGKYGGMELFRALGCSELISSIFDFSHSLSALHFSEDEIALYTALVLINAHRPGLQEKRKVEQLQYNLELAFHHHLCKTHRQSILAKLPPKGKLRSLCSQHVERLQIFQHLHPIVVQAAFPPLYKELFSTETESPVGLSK
Sequence of human Thyroid Receptor alpha (THRa1), THRA (gene 7067) (P10827 whole entry, looked up, the tested form may be a part): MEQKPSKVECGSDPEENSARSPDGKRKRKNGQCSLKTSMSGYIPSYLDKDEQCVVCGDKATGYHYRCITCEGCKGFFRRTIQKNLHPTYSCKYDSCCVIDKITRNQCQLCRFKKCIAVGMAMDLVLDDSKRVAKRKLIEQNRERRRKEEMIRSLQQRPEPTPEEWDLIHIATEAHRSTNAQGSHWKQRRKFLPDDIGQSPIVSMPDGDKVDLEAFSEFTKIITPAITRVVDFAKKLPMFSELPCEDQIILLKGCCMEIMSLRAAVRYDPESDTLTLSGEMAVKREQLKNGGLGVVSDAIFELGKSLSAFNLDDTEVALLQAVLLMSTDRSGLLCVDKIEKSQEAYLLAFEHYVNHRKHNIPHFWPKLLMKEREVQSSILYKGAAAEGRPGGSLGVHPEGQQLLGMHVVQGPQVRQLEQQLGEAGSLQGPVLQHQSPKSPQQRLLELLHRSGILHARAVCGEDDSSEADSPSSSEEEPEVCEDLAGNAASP
Sequence of Peroxisome proliferator-activated receptor gamma (Homo sapiens) (P37231 whole entry, looked up): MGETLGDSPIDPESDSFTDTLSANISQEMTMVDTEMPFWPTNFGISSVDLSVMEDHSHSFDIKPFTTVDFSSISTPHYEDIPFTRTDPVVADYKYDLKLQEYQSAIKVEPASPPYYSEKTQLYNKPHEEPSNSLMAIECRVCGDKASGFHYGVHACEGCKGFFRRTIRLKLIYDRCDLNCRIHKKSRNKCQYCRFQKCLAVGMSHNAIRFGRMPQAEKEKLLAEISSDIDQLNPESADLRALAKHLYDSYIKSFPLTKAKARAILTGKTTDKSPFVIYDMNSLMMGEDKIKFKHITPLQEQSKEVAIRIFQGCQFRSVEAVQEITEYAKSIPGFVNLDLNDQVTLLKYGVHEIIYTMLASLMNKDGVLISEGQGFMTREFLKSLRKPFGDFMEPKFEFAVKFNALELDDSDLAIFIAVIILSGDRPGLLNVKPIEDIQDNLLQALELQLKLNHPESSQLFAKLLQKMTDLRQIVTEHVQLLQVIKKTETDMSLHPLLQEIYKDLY

Consider `O=C1CCCCCCCCCCCCCC1`, for which the molecule was classed as inactive in assay [1], in assay [2], in assay [4], in assay [5], in assay [6] and in assay [7]. In addition, the outcome in assay [8] was inactive. For the same molecule, in assay [3], the AC50 (as a rule, the midpoint of the concentration-response curve, whichever way the signal moves) is 25.7 µM (active).

As for `CC(C)CC(=O)CC(C)CC(C)C` (stereo unspecified), the outcome in assay [9], in assay [10], in assay [11], in assay [12], in [13] and in assay [14] was inactive. Also, the result in [15], in assay [3], in assay [16], in assay [17], in assay [18] and in assay [6] was inactive. Besides, the molecule was called inactive in assay [7] and in [8].

On to `c1cc(N(CC2CO2)CC2CO2)ccc1Cc1ccc(N(CC2CO2)CC2CO2)cc1` (stereo unspecified), for which the AC50 in [9] is 27.6 µM (active); in [10], 6.64 µM (active); in assay [3], 70.9 µM (active). Besides, the molecule was classed as inactive in assay [11], in assay [13], in [14], in assay [1], in [15] and in assay [2]. For the same molecule, the molecule was called inactive in [4], in assay [16], in assay [5], in assay [6] and in assay [7].

As for `O=C(OCc1ccccc1)c1ccccc1`, the molecule was called inactive in assay [9], in assay [11], in assay [13], in [14], in assay [1] and in [2]. Moreover, the molecule was classed as inactive in assay [3], in assay [19], in assay [16], in assay [20] and in assay [5]. In addition, in [8], the AC50 was 76.8 µM (active).

With `CC(=O)CCc1ccccc1`, the outcome in assay [10], in assay [13], in [14], in assay [19], in assay [17] and in assay [18] was inactive. Further, the molecule was called inactive in assay [5], in [6] and in assay [7].

Take `CCC(C)(CCC(C)C)C(=O)O` (stereo unspecified): the molecule was called inactive in assay [13], in assay [19], in [4], in assay [17], in assay [18] and in assay [5]. The molecule was classed as inactive in [8].

In the case of `NC(=O)c1ccc([N+](=O)[O-])cc1Cl`, the outcome in assay [9], in [10], in [11], in [13], in [1] and in assay [15] was inactive. Moreover, the molecule was classed as inactive in [4], in [16], in [17] and in assay [20].

Take `CC(=O)Nc1c(I)c(NC(C)=O)c(I)c(C(=O)O)c1I`: the result in assay [1] and in [3] was inactive.

Regarding `O=C(Oc1ccccc1)c1ccccc1`, the outcome in assay [9], in assay [10], in assay [11], in [13], in assay [4] and in assay [16] was inactive. The result in assay [17], in assay [18], in assay [20] and in assay [8] was inactive.
